Results on 49 compounds are retold here after PubChem BioAssay AID1986 (Sanford-Burnham Center for Chemical Genomics, 2009).

The inhibition is the change of the read-out against control, counted positive when it falls.

Among all 290,000 compounds or so, about 890 (0.31%) were called active. This is one part of a sample in which actives are shown more often than they occur. Rule as the data show it: active = inhibition mostly above about 52% (no sharp cut-off); inactive = mostly below about 76%.

The test is described as follows: cell-free HIV fusion peptide-binding blockers – biochemical, uHTS, fluorescence dequenching, primary screen (AID 1986). The settings on record: 30 min, stronger effect = higher value.
The mark [1] stands for this setting: measured here: repeat confirmation average inhibition, at 18.6 µM.

`O=[N+]([O-])c1nn(-c2ccc3c(c2)OCCO3)n(O)c1=NCc1ccc(F)cc1`: the inhibition (at 20 µM) was -3.5% (inactive). Regarding `Cc1ccccc1CN1C(=O)C(C)S/C1=N/N=C/c1ccco1` (configuration not stated), where the note is “at 20 µM”, the inhibition is 4.6% (inactive). In the case of `Cc1c(C(=O)N(C)Cc2ccccc2)oc2c(Cl)cccc12`, the inhibition (at 20 µM) is -0.6% (inactive). With `CC1=CC2=NC(=O)/C(=C/c3coc4ccc(Cl)cc4c3=O)C(=N)N2O1`, the inhibition by setting is: (at 20 µM) 99.7% (active); under setting [1], 62.3%. In the case of `CCOCCCNc1nc2c(C)cccn2c(=O)c1/C=C1\SC(=S)N(CC(C)C)C1=O`, the inhibition (at 20 µM) is 58.9% (active) and the inhibition under setting [1] was 63.6%. With `N#C/C(=C\c1ccco1)c1nc2ccccc2s1`, the inhibition (at 20 µM) was 146% (inactive). Same read-out and setting: next, `CCN(CC)c1ccc(C=O)c(OC)c1`: -0.9% (inactive); `O=C(O)CC(c1cccc(C(F)(F)F)c1)N1CCS(=O)(=O)CC1` (configuration not stated): 0.6% (inactive); `Clc1ccc2nc3c4ccccc4cnn3c2c1`: 0% (inactive). Take `O=C(O)CN1C(=O)/C(=C\C(Br)=C\c2ccccc2)SC1=S`: the inhibition (at 20 µM) was 62.6% (active). For the compound `COc1ccc2sc(C)[n+](C)c2c1`, under “at 20 µM”, the inhibition was -2.6% (inactive). Same read-out and setting: next, `CCCC1(c2ccccc2)NC(=O)N(CC(=O)Nc2cc(OC)cc(OC)c2)C1=O` (configuration not stated): 0.8% (inactive); `O=C(CCCl)Nc1cc(SCCO)cc([N+](=O)[O-])c1`: 0.1% (inactive). As for `O=C(/C=C/c1ccco1)Nc1cc(Cl)ccc1C(=O)O`, for the setting “at 20 µM”, the inhibition was 74.9% (active).

As to `CCCn1cc(CN2CCC(Cc3cccc(F)c3)(C(=O)OCC)CC2)c(C)n1`, the inhibition (at 20 µM) is -3.2% (inactive). On to `O=C(O)Cc1cc(I)c(Oc2ccc(O)c(I)c2)c(I)c1`, for which the inhibition reads like this: (at 20 µM) 68.9% (inactive); under setting [1], 33.9%. For `COc1ccc(NC(=O)CC2Nc3cccc4cccc(c34)NC2=O)cc1` (configuration not stated) the same measures were 51.5% (inactive) and -2.3%. For `CSC1=NSC2=NC(=O)/C(=C\c3coc4ccccc4c3=O)C(=N)N12`, the inhibition (at 20 µM) is 44.5% (inactive).

In the case of `Cc1ccc(-n2nc3c(c2NC(=O)c2ccc4c(c2)OCO4)CS(=O)C3)cc1` (configuration not stated), the inhibition (at 20 µM) was -0.3% (inactive). For the compound `CC(NCCc1ccc(S(N)(=O)=O)cc1)C(=O)NCCc1ccc(F)cc1` (configuration not stated), the inhibition (at 20 µM) is 0.6% (inactive). Take `Cc1ccc(N=Cc2c(O)n(-c3nccs3)c(=O)c3ccccc23)c(C)c1`: the inhibition (at 20 µM) was 75.3% (active) and the inhibition under setting [1] is 103%. As for `O=C(O)CCCN1C(=O)/C(=C\c2ccccc2OCc2ccccc2)SC1=S`, the inhibition (at 20 µM) was 63.8% (inactive) and the inhibition under setting [1] was 37.2%. Regarding `O=C(O)c1cc(N2CCOCC2)nc2ccccc12`, where the note is “at 20 µM”, the inhibition is 0.2% (inactive). Consider `Fc1ccc(CSc2ccc(-c3ccc4c(c3)OCO4)nn2)cc1`, for which the inhibition (at 20 µM) was -3.7% (inactive). Regarding `O=C1/C(=C/c2cccs2)CCC/C1=C\c1cccs1`, the inhibition (at 20 µM) is 31.9% (inactive). As to `CC(C(=O)Nc1ccc(C(=O)O)c(O)c1)N1C(=O)/C(=C\c2ccco2)SC1=S` (configuration not stated), the inhibition (at 20 µM) is 78.3% (active). The same measure, in the same setting: the same measure for `O=C(O)c1cccc(-n2cccc2C=C2C(=O)c3ccccc3C2=O)c1`: 30.1% (inactive); for `Cc1cc(Nc2ccccc2)n(C(=O)c2ccccc2)n1`: -3% (inactive). `Cc1cc2c(ncn2Cc2ccccc2)c(NS(C)(=O)=O)c1C`: the inhibition (at 20 µM) is -1% (inactive).

As to `COc1ccccc1S(=O)(=O)Cc1ccc(C(=O)NCc2ccco2)o1`, the inhibition (at 20 µM) is 1.6% (inactive). In the case of `CCc1nnc(NC(=O)C2Cc3ccccc3C(=O)O2)s1` (configuration not stated), the inhibition (at 20 µM) is -3.6% (inactive). For the compound `CC(=O)N(C(C)=O)N1C(=O)c2cccc3c(N4CCOCC4)ccc(c23)C1=O`, the inhibition (at 20 µM) is 100% (active).

For the compound `O=C1/C(=C\c2ccco2)CCC/C1=C\c1ccco1`, the inhibition by setting is: (at 20 µM) 69.6% (inactive); under setting [1], 3.2%. Regarding `C=CCNCCCCOc1ccccc1-c1ccccc1`, the inhibition (at 20 µM) is -2% (inactive).

Regarding `COc1cccc(N=C2NC(=O)/C(=C/c3cc([N+](=O)[O-])ccc3O)S2)c1`, the inhibition is 64.2% (inactive) (at 20 µM) and 33% under setting [1]. In the case of `COc1ccc2[nH]cc(/C=C/c3cc[n+](C)cc3)c2c1`, under “at 20 µM”, the inhibition is 18.3% (inactive). In the case of `O=c1[nH]c(C2CCN(S(=O)(=O)c3ccc(S(=O)(=O)NC4CC4)cc3)CC2)nc2c1nnn2Cc1ccccc1`, the inhibition (at 20 µM) was -0.4% (inactive).

For the compound `Cc1cc(C)c(C)c(N=Nc2nc3ccccc3n2C)c1C`, where the note is “at 20 µM”, the inhibition was -5.2% (inactive). Still for that read-out and setting: the same measure for `Nc1nc(-c2ccco2)c(-c2ccco2)s1`: 1.2% (inactive). Consider `O=C(N/N=C/c1cccs1)/C(=C/c1ccccc1)NC(=O)c1ccccc1`, for which, for the setting “at 20 µM”, the inhibition was 1.7% (inactive). With `COCCN(C(=O)Nc1ccc(OC)cc1OC)C1CCN(C(C)C)CC1`, where the note is “at 20 µM”, the inhibition was -0.7% (inactive). For the compound `CC(=O)c1ccc(N(C)C)c2c(N(C)C)cccc12`, for the setting “at 20 µM”, the inhibition is -0.7% (inactive).

In the case of `O=c1c(/C=N/Nc2ccccc2)c(Sc2nnnn2-c2ccccc2)nc2ccccn12`, the inhibition (at 20 µM) is 96.2% (active). For the compound `O=C(O)CS(=O)CC(=O)Nc1cccc(C(F)(F)F)c1` (configuration not stated), the inhibition (at 20 µM) is 0.3% (inactive). In the case of `O=C(NCc1ccc(OC(F)(F)F)cc1)C1CC(c2cccc(F)c2)=NO1` (configuration not stated), the inhibition (at 20 µM) was 0.2% (inactive). As to `CN(C)N1C(N)=C(C#N)C(c2cccs2)C2=C1CC(C)(C)CC2=O` (configuration not stated), for the setting “at 20 µM”, the inhibition was -0.7% (inactive). With `CCN1CCc2c(sc(NC(=O)C3COc4ccccc4O3)c2C(N)=O)C1` (configuration not stated), the inhibition (at 20 µM) was -0.3% (inactive). For the compound `Cc1cccc(C)c1-n1cccc1/C=C1/C(=N)N2C(=NC1=O)SN=C2S(C)(=O)=O`, the inhibition (at 20 µM) was 68.4% (active). In the case of `O=C1NC(=S)S/C1=C\c1ccc(SCc2ccco2)o1`, under “at 20 µM”, the inhibition was 53.5% (active).
